Source: PubChem BioAssay
This is a sample that favours compounds with a hit; in the whole collection about 12% have one here.
BAZ2B block = BAZ2B (human) inhibition. 360,000 compounds, 4.4% hits. AlphaScreen BAZ2B-H3K14Ac peptide displacement. Potency, µM (titrated, usually from 114 µM), for inactives: at the top dose activity change, negative = inhibition, hits mostly inhibitors; further: on the % scale 0 is the no-effect control and ±100 the full control effect; nearly all actives have a fitted effect of over 60% in size
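In this displacement format the biotinylated H3(5-23) peptide acetylated at Lys14 serves as ligand at 50 nM, with BAZ2B at 50 nM in PBS pH 7.4 containing 0.01% Tween-20. Donor and acceptor beads are 10 ug/mL final.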
HP1b binding inh = inhibitors of HP1-beta chromodomain binding to methylated histone tails. Potency, µM (highest dose often 114 µM), for the others: top-dose activity change, negative = inhibition, actives largely listed as inhibitors. AlphaScreen HP1-beta / biotin-H3K9me3 peptide binding. 390,000 compounds, 0.56% hits. P83916; further: nearly all actives have a fitted effect of over 70% in size
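Compound inhibition of the preformed complex between 50 nM HP1-beta and 50 nM biotinylated H3K9me3 peptide was read by AlphaScreen. Buffer was PBS pH 7.4 with 0.01% Tween-20. Incubations ran 30 min at room temperature, with 10 ug/mL donor/acceptor beads.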
Sfp PPTase inh = blocks B. subtilis Sfp PPTase activity | Biochemical Sfp PPTase activity, qHTS | Potency, µM, for inactives: largest response in the series, negative = inhibition, hits mostly inhibitors | 310,000 compounds, 3.5% hits | AID 1490;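 further: the enzyme is Sfp with the accession as filed and its product quenches rhodamine fluorescence; 0% = enzyme reaction without inhibitor and -100% = no enzyme wells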
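Step 1, compound plus 15 nM Sfp-PPTase, 15 min, room temperature. Step 2, add rhodamine-CoA (5 uM) and BHQ-2-YbbR (12.5 uM). Step 3, read 525/598 nm fluorescence at 0 and 30 min.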
L3MBTL1 inh = blocks human L3MBTL1. AlphaScreen L3MBTL1–H3K9me1 peptide binding. AID 485360. 230,000 compounds, 0.66% hits. Potency, µM (series often up to 57.1 µM), for inactives: at the highest dose activity, negative = inhibition, hits mostly inhibitors; further: on the % scale 0 is the no-effect control and ±100 the full control effect; nearly all actives have a fitted effect of over 60% in size
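L3MBTL1 (50 nM) pre-complexed 30 min with biotinylated H3(1-15)K9me1 peptide (75 nM), then compounds added for 30 min at room temperature; AlphaScreen streptavidin donor/nickel chelate acceptor beads (10 ug/mL final) read after 30 min dark incubation.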
G9a inh = blocks human histone lysine methyltransferase G9a; Q96KQ7; G9a H3K9 monomethylation, AlphaScreen, 2 h; Potency, µM (series often up to 102 µM), for the others: top-dose activity, negative = inhibition, usual class: inhibitors; 350,000 compounds, 8.8% hits; AID 504332; further: on the % scale 0 is the no-effect control and ±100 the full control effect; nearly all actives have a fitted effect of over 75% in size
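Compounds were preincubated with 20 nM G9a for 15 min, after which biotinylated H3K9 peptide (500 nM) and SAM (20 uM) started a 2 h room-temperature reaction. Monomethylated product was quantified by antibody-based AlphaScreen chemiluminescence.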
JMJD2A Tudor inh = JMJD2A Tudor domain (human) inhibition; AlphaScreen JMJD2A-Tudor / H3K4me3 peptide binding; 390,000 compounds, 4.4% hits; O75164; Potency, µM (top dose mostly 114 µM), inactives show at the top dose activity change, negative = inhibition, usual class: inhibitors; further: on the % scale 0 is the no-effect control and ±100 the full control effect; nearly all actives have a fitted effect of over 50% in size
* hit, by the source's call; ? = inconclusive; nt = no result given; [ ] = remark or other dose. The call rests on the fitted dose curve; in most records, active means well fitted curve in the direction sought with a large enough effect; inconclusive means small, poorly fitted or top-dose-only effect, or another doubt; inactive means no such curve, though single readings can be large; an effect the other way counts as inactive or inconclusive. Potency means the concentration at half of the fitted maximal effect.

SMILES	BAZ2B block	HP1b binding inh	Sfp PPTase inh	L3MBTL1 inh	G9a inh	JMJD2A Tudor inh
CCn1c(C(=O)N2CCC(C(=O)N3CCN(c4cc(C)ccc4C)CC3)CC2)cc2sccc21	22µM*	?	nt	nt	?	22µM*
O=C(COC(=O)c1ccc(Cl)c([N+](=O)[O-])c1)Nc1ccccc1OC(F)F	0%	19%	1%	-10%	1.6µM*	2%
N#Cc1ncccc1CCc1cccc(Cl)c1	nt	23%	nt	nt	nt	16%
Cc1ccc2c(C)c(C(=O)NCC(c3ccc(Cl)cc3)N3CCOCC3)oc2c1 (stereo not given)	?	1%	nt	nt	13µM*	-25%
CCOC(=O)c1sc(N(Cc2ccccc2)C(=O)COC(=O)c2ccccc2O)nc1C	-1%	29%	-17%	-9%	?	-6%
Cc1ccccc1NC(=O)c1c(C)[nH]c(=S)c(C#N)c1-c1ccco1	4%	6%	56µM*	-2%	1.3µM*	-18%
COc1cc(OC)cc(C(=O)NCCN2CCOCC2)c1	50µM*	?	-21%	1%	8.9µM*	10µM*
O=C(COC(=O)c1cccc(C(=O)OCC(=O)NC2CC2)n1)NC1CC1	nt	9%	-11%	8%	14µM*	?
O=C(/C=C/c1ccc([N+](=O)[O-])cc1)N1CCN(Cc2ccccc2)CC1	2%	23%	11%	-3%	-3%	-9%
O=c1[nH]c2cc3c(cc2cc1CN(Cc1cccnc1)C(=S)NCc1ccco1)OCO3	?	-3%	40µM*	-12%	10µM*	-16%
CCn1cc(C(=O)N[C@H](C(=O)NCCN2CCOCC2)C(C)C)c(=O)c2cc3c(cc21)OCO3	7%	24%	8%	nt	nt	-1%
COc1ccc2c(c1)[nH]c1c(=O)n(/N=C/c3ccc(OC)c(COc4ccccn4)c3)cnc12	4%	7%	8%	10%	9%	79µM*
CCCCn1c(N)c(N(CC(C)C)C(=O)Cc2ccc(S(=O)(=O)N3CCOCC3)s2)c(=O)[nH]c1=O	nt	19%	nt	nt	nt	-6%
COc1cc(O)c(C(CC(=O)N2CCCC(C)C2)c2ccc(N(C)C)cc2)c(OC)c1 (stereo not given)	50µM*	?	0%	nt	?	40µM*
COc1ccc(-c2nn(CCC(=O)O)cc2/C=C2\SC(N)=NC2=O)cc1OC	56µM*	25%	-22%	-5%	?	?
O=C1NC(=O)c2cc(Oc3ccc([N+](=O)[O-])cc3)ccc21	-9%	23%	14%	-2%	17%	-6%
C=CCn1c(C(CCCC)CC(O)COCCC)n[nH]c1=S (stereo not given)	14%	44%	-17%	-15%	?	-3%
O=C(Cn1nc2ccccc2n1)N/N=C/c1cc(Cl)cc([N+](=O)[O-])c1O	20µM*	-19%	25%	-5%	40µM*	50µM*
COC(=O)[C@@]1(Cc2ccc(F)cc2)[C@H]2c3cc(C(=O)N4CCCC4)n(Cc4ccc(C(F)(F)F)nc4)c3C[C@H]2CN1C(=O)c1ccccc1	?	5%	-2%	-1%	50µM*	?
O=C(O)c1nn(CC(=O)N2CCN(S(=O)(=O)c3ccc(Cl)cc3)CC2)c(=O)c2ccccc12	4%	32%	6%	10%	nt	-12%
Cc1cccc2sc(N(CCCN(C)C)C(=O)COc3ccccc3)nc12	-15%	29%	nt	nt	?	?
O=C(NC1C2CC3CC(C2)CC1C3)C1CCCCC1 (stereo not given)	5%	33%	5%	10%	nt	-31%
C=CCN1C(=O)/C(=C/c2ccsc2)SC1=S	-15%	14%	-3%	nt	-45%	-22%
Cc1ccc(-n2c(C)c(C)c3c(NCCO)ncnc32)cc1	-24%	4%	5%	nt	-12%	-21%
C=CCn1c(-c2cc(OC)c(OC)c(OC)c2)n[nH]c1=S	-4%	11%	?	-1%	?	6.3µM*
SMILES	BAZ2B block	HP1b binding inh	Sfp PPTase inh	L3MBTL1 inh	G9a inh	JMJD2A Tudor inh
Nc1nonc1C(=O)NCCNCc1ccc(Cl)c(Cl)c1	-15%	49%	nt	nt	4%[59 µM]	-3%
O=C1/C(=C/c2cccs2)SC(=S)N1c1ccccc1	-4%	24%	11%	4%	21%[59 µM]	1%
COc1ccc(CC(=O)Nc2ccc(/C(C)=N\NC(=O)c3ccc(Br)o3)cc2)cc1	-11%	29%	0%	nt	nt	-10%
Cc1cc(=O)oc(C)c1C(=O)Nc1ccc(N(C)C)cc1	-15%	52%	6%	-4%	?	-21%
COc1ccccc1CNC(=O)c1cnn2c(C)c(Cc3ccc(F)cc3)c(C)nc12	0%	24%	nt	nt	-17%[59 µM]	-26%
Cn1c(=O)c2[nH]c(N3CCN(c4ccccn4)CC3)nc2n(C)c1=O	9%	nt	8%	-6%	9%	nt
Cc1nc(SCCc2nc3ccccc3[nH]2)c2oc3ccccc3c2n1	nt	10%	nt	11%	nt	?
C/C(=N\NC(=O)Cc1ccc(Cl)c(Cl)c1)c1cccnc1	-16%	44%	-5%	nt	-8%	-8%
CC(C)(c1ccc(O)c([N+](=O)[O-])c1)c1ccc(O)c([N+](=O)[O-])c1	nt	?	nt	nt	nt	56µM*
CC(OC(=O)c1cccc(S(=O)(=O)N2CCCCC2)c1)C(=O)NC1CCCCC1C (stereo not given)	-5%	31%	11%	nt	13%	-1%
COc1cc(S(=O)(=O)N(Cc2ccco2)C2CCCC2)ccc1-n1cnnn1	2%	42%	?	17%	32µM*	-34%
CCCCOCCCN1CC(=O)N2[C@@H](Cc3c([nH]c4ccccc34)C2(C)C)C1=O	-5%	13%	5%	nt	-8%[2.33 µM]	-8%
CC1=C([N+](=O)[O-])C(c2cccc(Br)c2)C2=C(N1)c1ccccc1C2=O (stereo not given)	14µM*	?	?	nt	-21%[2.33 µM]	16µM*
CCCOc1ccc(C(=O)CCN2CCN(C(=O)OCC)CC2)cc1	-27%	19%	-26%	nt	10µM*	-23%
CCC(c1nnnn1CCOC)N1CCN(C(=O)c2ccco2)CC1 (stereo not given)	50µM*	19%	-56%	10%	nt	?
COc1ccc(-n2nc3cc(C)c(NC(=O)c4ccc(-c5ccc(Cl)cc5)o4)cc3n2)cc1	4%	14%	nt	nt	10%[59 µM]	-17%
O=C(NCC1CCCO1)C1CCN(CC2CCCCC2)CC1 (stereo not given)	?	-18%	8%	nt	?	35µM*
CC1CCCC(C)N1C(=O)COC(=O)CNC(=O)c1ccccc1 (stereo not given)	10%	20%	nt	-5%	-10%[59 µM]	-2%
CCc1ccc2c(c1)C(=O)c1ccccc1C2=O	?	?	3%	?	?	?
